An excerpt weighted towards active compounds, which were near 0.97% of everything screened.
RPL19A-GFP yeast: alters RPL19A-GFP fluorescence in TOR pathway yeast screen | S. cerevisiae RPL19A-GFP strain, flow cytometry, 3 h; active compounds read low | percent response vs DMSO, % at 10 µM | 330,000 tested, 0.3% active | AID 2025;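 active = percent response vs DMSO below 50%; inconclusive = fewer than 70 events counted for the yeast strain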;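 note: median channel GFP fluorescence of the barcoded RPL19A-GFP strain; lower means less RPL19A-GFP as with rapamycin TOR inhibition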
CIT2-GFP yeast: alters CIT2-GFP fluorescence in TOR pathway yeast screen. S. cerevisiae CIT2-GFP strain, flow cytometry, 3 h; 100 means same as DMSO wells. AID 2029. GFP response vs DMSO, % at 10 µM. 320,000 tested, 0.065% active;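 active = GFP response relative to DMSO above a set limit, near the screen mean plus 3 SD, cut at about 150% in these data; inconclusive = Fewer than 70 cells measured for a yeast strain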;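 note: ratio of well median GFP fluorescence to mean of DMSO wells on the plate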
LAP4-GFP MLPCN: alters LAP4-GFP fluorescence in TOR pathway yeast screen; S. cerevisiae LAP4-GFP multiplex, flow cytometry GFP, 3 h; median GFP as percent of DMSO wells; GFP response vs DMSO, % at 10 µM; 320,000 tested, 0.34% active;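 active = GFP response vs DMSO above a set limit, about the screen mean plus 3 SD, cut at about 150% in these data; inconclusive = under 70 cell events counted for the yeast strain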
JMJD2C inh: blocks human GASC-1 demethylase activity. Q9H3R0. GST-JMJD2C(1-420) H3K9me3 demethylation, DELFIA europium. inhibition, % at 2.35 µM. 330,000 tested, 0.069% active. AID 2099;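 active = more than half of a compound's replicate wells show inhibition beyond 50%, single wells judged on their own value; inconclusive = some, but no more than half, of replicates pass 50% inhibition; inactive = no replicate passes 50% inhibition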;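 note: signal counts dimethyl H3K9 product captured on neutravidin plate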
Target sequence (Q9H3R0 1-420 limits assumed): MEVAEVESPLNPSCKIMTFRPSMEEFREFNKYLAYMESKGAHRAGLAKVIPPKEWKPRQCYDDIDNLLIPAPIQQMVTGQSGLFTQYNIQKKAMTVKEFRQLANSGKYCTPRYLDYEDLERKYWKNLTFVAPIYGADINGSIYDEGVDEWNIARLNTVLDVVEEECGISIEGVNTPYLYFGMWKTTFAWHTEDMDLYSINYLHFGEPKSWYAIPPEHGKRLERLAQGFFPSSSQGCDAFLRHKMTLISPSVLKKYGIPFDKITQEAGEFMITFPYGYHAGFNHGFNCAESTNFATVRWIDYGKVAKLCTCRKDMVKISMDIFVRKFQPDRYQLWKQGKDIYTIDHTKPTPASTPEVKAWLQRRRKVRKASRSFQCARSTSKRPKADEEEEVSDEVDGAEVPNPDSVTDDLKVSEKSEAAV
MEP2 TOR yeast: alters MEP2-GFP fluorescence in TOR pathway yeast screen; GFP response vs DMSO, % at 10 µM; S. cerevisiae MEP2-GFP strain, flow cytometry GFP, 3 h; 100% = DMSO control level; 330,000 tested, 0.51% active;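 active = GFP response versus DMSO above a set limit, roughly screen mean plus 3 SD, cut at about 180% in these data; inconclusive = fewer than 70 cells counted for a yeast strain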;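 note: median GFP fluorescence of the barcode-gated MEP2-GFP cells per well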
AGP1-GFP MLPCN: yeast TOR pathway AGP1-GFP modulation; GFP response vs DMSO, % at 10 µM; 320,000 tested, 0.02% active; S. cerevisiae AGP1-GFP multiplex flow cytometry, 3 h; GFP as percent of DMSO wells;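 active = GFP response relative to DMSO above a set limit, near screen average plus 3 SD, cut at about 150% in these data; inconclusive = fewer than 70 cells counted for the yeast strain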;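 note: median GFP channel fluorescence of the gated AGP1 strain per well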
Hits are given with their value; i = inactive; ? = inconclusive; nt = no result given; ! = a repeat was not active; [ ] = dose if it differs, or a comment.

SMILES	RPL19A-GFP yeast	CIT2-GFP yeast	LAP4-GFP MLPCN	JMJD2C inh	MEP2 TOR yeast	AGP1-GFP MLPCN
CN(C)CCCNS(=O)(=O)c1ccc(N2CCC(c3ccc(Cl)cc3)=N2)cc1	31[may fluoresce violet]	?	?	i	?	?
COc1cccc(CNC(=O)C2CCN(S(=O)(=O)c3ccc(-n4cnnn4)cc3)CC2)c1	i	i	i	i	i	i
C[C@H]1O[C@@H](n2cc(F)c(=O)[nH]c2=O)[C@H](O)[C@@H]1O	41[may fluoresce violet]	?	?	i	?	?
O=C1CN(C(=O)COC(=O)CCc2ccccc2O)c2ccccc2N1	i	i	i	i	i	i
Nc1nnc(SCc2ccccc2Cl)s1	46[may fluoresce violet]	?	i	i	222[may fluoresce violet]	?
COC(=O)c1ccccc1OCC(=O)NC1CCCCC1	i	i	165	i	i	i
O=S(=O)(O)c1cc(O)c2c(O)c(N=Nc3cc(Cl)ccc3O)c(S(=O)(=O)O)cc2c1	i	i	i	i	i	i
O=C(Nc1ccc(F)c(Cl)c1)Nn1cnnc1	i	i	i	i	i	i
CCN(CC(F)(F)C(F)F)S(=O)(=O)c1ccc(NC(=O)OC)cc1	14[may fluoresce violet]	?	?	i	?	?
Cc1ccc(NC(=O)C/C(N)=N/OC(=O)Nc2cccc(C)c2)cc1	i	i	i	i	i	i
N#Cc1c(-c2ccccc2Cl)c2c([nH]c1=O)-c1ccccc1OC2	i	i	i	i	i	i
COc1cc(/C=N/NC(=O)c2ccncc2)ccc1OC(=O)c1cccc(Br)c1	i	i	i	i	i	i
O=C(COc1ccc(F)cc1)NNC(=O)c1cc2ccccc2oc1=O	i	i	i	nt	i	i
CCN(c1ccccc1)S(=O)(=O)c1ccc(OC)c(NC(=O)c2cccs2)c1	i	i	i	i	i	i
COc1cccc(C(=O)NN2CC(O)=C(c3nc(C)cs3)C2=N)c1	43[may fluoresce violet]	?	i	i	189[may fluoresce violet]	?
C/C(=N/NC(=O)c1ccncc1)c1cc2ccc(O)cc2oc1=O	?	?	?	i	?	?
O=C(NC1CCCCC1)c1ccc2snnc2c1	37[may fluoresce violet]	?	i	i	364[may fluoresce violet]	?
Cc1ccc(NC(=O)CN2C(=O)c3ccccc3S2(=O)=O)c(C)c1	33[may fluoresce violet]	?	i	i	276[may fluoresce violet]	?
COc1cccc(Oc2ncnc(N)c2[N+](=O)[O-])c1	i	?	i	i	525[may fluoresce violet]	i
Cc1cc(NC(=O)c2ccc(Br)o2)ccc1NC(=O)c1ccco1	45[may fluoresce violet]	?	i	i	238[may fluoresce violet]	?
Nc1c2c(nc3ccccc13)CCCC2	i	i	i	i	i	i
CCOc1ccc(NC(=O)CNC(=O)c2cccs2)cc1	i	i	i	i	i	i
O=C(NCCc1ccccc1)C1CCC(Cn2c(=O)c3ccccc3n(Cc3cccc(Cl)c3)c2=O)CC1 (centres undefined)	36[may fluoresce violet]	?	i	i	i	i
COC(=O)CNC(=O)Cn1cnc2sc(C)c(S(=O)(=O)N3CCN(c4ccccc4OC)CC3)c2c1=O	i	i	i	i	i	i
Cc1ccc(NC(=O)c2cccc3cccnc23)cc1	49[may fluoresce violet]	?	i	i	603[may fluoresce violet]	?
SMILES	RPL19A-GFP yeast	CIT2-GFP yeast	LAP4-GFP MLPCN	JMJD2C inh	MEP2 TOR yeast	AGP1-GFP MLPCN
O=C(Cc1ccc(-c2ccccc2)cc1)OCC(=O)N1CCCC1=O	i	i	163	i	i	i
CCOC(=O)c1cnc2c(-c3ccccc3)cnn2c1N	32[may fluoresce violet]	?	i	i	529[may fluoresce violet]	nt
O=C(COc1ccc(Br)cc1)Nc1ccccc1N1CCCC1	i	?	i	i	529[may fluoresce violet]	i
COc1ccccc1C1Nc2ccccc2NC2=C1C(=O)CC(C)(C)C2 (centres undefined)	38[may fluoresce violet]	?	i	i	627[may fluoresce violet]	?
CCOC(=O)CC1C(=O)NCCN1S(=O)(=O)c1ccc(NC(C)=O)cc1 (centres undefined)	i	150[may fluoresce green]	i	i	i	i
Cc1cc(C)n2nc(SCC(=O)N(C)C)nc2n1	43[may fluoresce violet]	?	i	i	435[may fluoresce violet]	?
COCCNC(=O)c1ccc(NC(C)=O)cc1	i	i	i	i	i	i
CCCN1C(=O)c2ccc(C(=O)Nc3cc(C)ccc3O)cc2C1=O	i	i	i	57	i	i
Cc1cc(SCc2ccc(F)cc2)nc(=O)[nH]1	i	i	i	i	i	i
O=C(C[n+]1ccccc1)N/N=C/c1ccc(Cl)c(Cl)c1	i	i	i	i	i	i
O=C1c2cccc3cccc(c23)C(=O)N1OS(=O)(=O)c1ccccc1	i	?	i	i	263[may fluoresce violet]	nt
O=C1CNC(=S)N1Cc1ccc(F)cc1	45[may fluoresce violet]	?	i	i	359[may fluoresce violet]	?
CCOC(=O)C1(Cc2ccccc2Cl)CCN(C(=O)CCn2ccnc2C)CC1	i	i	157	i	388	i
COCCn1c(=N)c(C(=O)NCCc2ccccc2)cc2c(=O)n3cccc(C)c3nc21	i	i	i	i	i	i
O=C(NC1CCN(Cc2ccccc2)CC1)c1ccccc1OCc1ccccc1Cl	i	i	i	i	i	i
Cc1ccc([N+](=O)[O-])cc1NC(=O)CSc1n[nH]c(-c2cccnc2)n1	i	i	i	i	i	i
COc1cccc(/C=C2\C(=O)C(=O)c3ccccc32)c1	i	i	i	i	i	i
NS(=O)(=O)c1ccc(CCNC(=O)CSc2ccccc2)cc1	i	nt	i	51	i	i
Cn1c(=O)c(C(=O)Nc2ncccc2O)c(O)c2ccccc21	30	i	i	i	i	i
O=C(COC(=O)c1ccc2ccccc2n1)Nc1ncc(C(F)(F)F)cc1Cl	38[may fluoresce violet]	?	i	i	276[may fluoresce violet]	?
Cc1ccc(N(C(=O)c2snc(C(N)=O)c2N)C(C(=O)NCc2ccccc2)c2ccncc2)c(C)c1 (centres undefined)	38.5[may fluoresce violet]	?	i	i	209.6[may fluoresce violet]	?
Cc1ccc(C)c(Sc2ccc(S(=O)(=O)Nc3ccc(C(=O)O)cc3)cc2)c1	i	i	i	i	i	i
CCOC(=O)c1ccc(Nc2ncnc3c2cnn3C)cc1	i	i	i	i	i	i
Cc1ccc(NC(=O)CNC(=O)Cn2cnc3sc(C)c(C)c3c2=O)cc1F	i	i	i	i	i	i
Cc1cc(NC(=O)CSC2=Nc3ccccc3C3=NC(Cc4ccccc4)C(=O)N23)n[nH]1 (centres undefined)	i	?	i	i	265.6[may fluoresce violet]	i
Clc1ccc(C2CC(c3ccccc3)Nc3ncnn32)cc1 (centres undefined)	i	i	i	i	i	i
NS(=O)(=O)c1ccc(N/N=C/c2cn(-c3ccccc3)nc2-c2cccs2)c([N+](=O)[O-])c1	19[may fluoresce violet]	?	i	i	221[may fluoresce violet]	?
COc1ccc(N2CC(C(=O)Nc3ccc(S(=O)(=O)Nc4nccs4)cc3)CC2=O)c(OC)c1 (centres undefined)	i	i	i	i	i	i

Compound activity from PubChem BioAssay.
